In PubChem BioAssay AID651844 (Broad Institute, 2012):
Results with a measured potency or affinity are listed apart. Inconclusive results are not listed. Active and inactive are the calls of the source.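 The calls were made as follows: active = every test run shows a luminescence drop with half-maximal concentration at most twice the top tested dose; inconclusive = test runs disagree, weak flat response, or unreliable curve fit; inactive = the rest.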

Experiment: NIH/3T3 fibroblast cytotoxicity, dose response, cytotoxicity control, cell-based, dry powder samples (AID 651844)
Conditions: NIH/3T3 viability, CellTiter-Glo ATP luminescence, 90 h; series mostly up to 16 µM

Row | Compound | outcome
1 | CC(C)N1C[C@H](C)[C@@H](CN(C)C(=O)OC(C)(C)C)Oc2c(C(=O)O)cccc2C1=O | inactive
2 | CC(C)N1C[C@H](C)[C@@H](CN(C)Cc2ccccc2Cl)Oc2c(NC(=O)c3ccncc3)cccc2C1=O | inactive
3 | CC(C)N1C[C@H](C)[C@@H](CN(C)Cc2cccc(Cl)c2)Oc2c(NC(=O)c3ccncc3)cccc2C1=O | inactive
4 | CC(C)N1C[C@H](C)[C@@H](CN(C)Cc2ccccc2)Oc2c(NC(=O)c3ccncc3)cccc2C1=O | inactive
5 | C[C@H]1CN([C@@H](C)CO)C(=O)c2cccc(NC(=O)c3ccncc3)c2O[C@@H]1CN(C)Cc1ccc(C(F)(F)F)cc1 | inactive
6 | CC(C)N1C[C@H](C)[C@@H](CN(C)CC2CCOCC2)Oc2c(NC(=O)c3ccncc3)cccc2C1=O | inactive
7 | CC(C)N(C)C(=O)c1cccc(NC(=O)c2ccncc2)c1OCCCN(C)C(=O)OC(C)(C)C | inactive
8 | C[C@@H]1CN([C@@H](C)CO)C(=O)c2cccc(NC(=O)c3ccncc3)c2O[C@H]1CN(C)Cc1ccc(C(=O)O)cc1 | inactive
9 | COc1ccc(CN(C)C[C@H]2Oc3c(NC(=O)c4ccncc4)cccc3C(=O)N([C@@H](C)CO)C[C@@H]2C)cc1 | inactive
10 | C[C@@H]1CN([C@H](C)CO)C(=O)c2cccc(NC(=O)c3ccncc3)c2O[C@H]1CN(C)Cc1ccc2c(c1)OCO2 | inactive
11 | C[C@H]1CN([C@@H](C)CO)C(=O)c2cccc(NC(=O)c3ccncc3)c2O[C@@H]1CN(C)Cc1ccc(C(=O)Nc2ccccc2N)cc1 | inactive
12 | C[C@@H]1CN([C@@H](C)CO)C(=O)c2cccc(NC(=O)c3ccncc3)c2O[C@H]1CN(C)Cc1ccncc1 | inactive
